Calls of active or inactive are those of the source. Rule for the calls: active = hit-call score of the fitted dose curve at least 0.9, where 1 is the maximum; inactive = score below 0.9.
Read-out: Insulin Like Growth Factor 1 (IGF1), IGF1 (gene 3479)
Assay: LTEA_HepaRG_IGF1: Life Technologies and Expression Analysis (LTEA) Assay for Insulin Like Growth Factor 1 (IGF1) using HepaRG (AID 2283506)
Details: mRNA level, 48 h; actives raise or lower the signal
Experimental: LTEA_HepaRG is a cell based, multiplexed-readout assay that uses HepaRG, a human liver cell line, with measurements taken at 48 hours after chemical dosing on a 96-well plate.LTEA_HepaRG_IGF1 is one of 102 assay component(s) measured in the LTEA HepaRG cell culture assay. It is a marker of Cell proliferation, survival, death.Data from the assay component LTEA_HepaRG_IGF1 was analyzed into 1 endpoint. This assay endpoint, LTEA_HepaRG_IGF1, was analyzed with bidirectional fitting relative to DMSO as the negative control and baseline of activity. Using a type of inducible reporter, measures of mRNA induction for gain or loss-of-signal activity can be used to understand regulation of transcription factor activity. To generalize the intended target to other relatable targets, this assay endpoint is annotated to the growth factor intended target family, where the subfamily is insulin-like.
A total of 1060 chemcials from the ToxCast library were tested in eight-point concentration-response experiments. Cell culture and cytotoxicity assays were conducted at Thermo Fisher Scientific's Custom Services facility (Madison, WI). A single lot of human HepaRG cells (Thermo Fisher Scientific, Frederick, MD) was used for the cell culture experiments. 96-well format collagen type I coated plates of human HepaRG cells were prepared using established methods. Briefly, cryopreserved HepaRG cells were thawed, plated at a density of approximately 100,000 cells/well in HepaRG Thaw, Plate, and General Purpose media (HPRG770, Thermo Fisher Scientific), and incubated for 48 hours. 0.5% DMSO was selected as vehicle control to balance the requisite need of DMSO in HepaRG cultures to maintain differentiation (for example, baseline metabolism, proportions of hepatocytes vs. cholangiocytes), while enabling further hepatic receptor pathway activation (for example, PXR and CAR) in response to chemical exposure. 48 hours after plating, the culture medium was replaced with HepaRG Serum-Free Incudtion Media. Cells were exposed to each test chemical in duplicate and maintained in CO2 incubators for another 48 hours. Chemical plates were thawed to room temperature and 200x concentrations of treatment groups were prepared. 8-point conentration-reponse curves were made with the highest exposure at 100 uM, followed by half-log dilutions, all in 0.5% DMSO. Each test plate contained variouse controls, induction positive controls (1mM phenobarbital), cytotoxicity positive controls ([…] aflatoxin B1), vehicle controls (0.5% DMSO), and total lysis controls (0.5% DMSO). Cell morphology images were taken using an Essen IncuCyte FLR automated microscope, with six 96-well plates imaged in about 24 minutes. Images were captured and exported and JPEG files. Spent culture media was transfered to black-well plates for the LDH assay, and remaining media was sorted at -80 C for later use. Cells were treated with RLT buffer and frozen until shipped for gene expression analysis. Total RNA was isolated from the cell suspension in 75 uL of Buffer RLT (Qiagen, Germantown, MD 20874) by Quintiles/Expression Analysis (Durham, NC) using a custom isolation procedure. Total RNA from each plate well was transferred to a preamplification plate. Fluidigm's 96.96 Dynamic ArrayTM (Fluidigm, Amsterdam, the Netherlands) technology was used for gene expression analyses by quantitative reverse transcription polymerase chain reaction (qRT-PCR, performed by Quintiles/Expression Analysis, Durham, NC)89. Standard TaqManTM Assays (Applied Biosystems/ThermoFisher Scientific, Foster City, CA) were used to assess the expression of 93 genes selected based on their selectivity and sensitivity to important hepatic receptors known to be modulated by environmental chemicals; importance in human hepatocyte functionality; and hepatotoxicity. […]

SMILES | outcome | AC50
Cc1cccc([N+](=O)[O-])c1C | inactive | 
C=CCOC(=O)c1ccccc1C(=O)OCC=C | inactive | 
CCCCN(CCCC)CCCC | inactive | 
OC[C@@H](O)[C@@H](O)[C@H](O)[C@H](O)CO | inactive | 
CC(=O)C(C)=CC1C(C)=CCCC1(C)C (stereo not given) | inactive | 
CCCCCCCCCCCCCCCC | inactive | 
COc1ccc2c(c1)c(CC(=O)O)c(C)n2C(=O)c1ccc(Cl)cc1 | inactive | 
Nc1ccc2c(c1)C(=O)c1ccccc1C2=O | inactive | 
CC(CO)OC(C)CO (stereo not given) (tested in a mixture with another compound) | inactive | 
C[Si]1(C)O[Si](C)(C)O[Si](C)(C)O[Si](C)(C)O1 | inactive | 
CC(=O)OCCOCCOCCOC(C)=O | inactive | 
c1cc(-c2ccncc2)ccn1 | inactive | 
CCOC(=O)CCC(=O)OCC | inactive | 
Nc1nc(N)c2nc(CNc3ccc(C(=O)N[C@@H](CCC(=O)O)C(=O)O)cc3)cnc2n1 | inactive | 
O=C(O)Cc1ccccc1Nc1c(Cl)cccc1Cl |  | 16.5 µM (active)
Nc1ccc(S(=O)(=O)c2ccc(N)cc2)cc1 | inactive | 
COc1cc(C=O)ccc1O | inactive | 
Cc1ccc(C)c(O)c1C | inactive | 
CC1(C)CC(N=C=O)CC(C)(CN=C=O)C1 (stereo not given) | inactive | 
CCCCCCCC=O | inactive | 

SMILES | outcome | AC50
FC(F)(F)C(F)(F)C(F)(F)C(F)(F)C(F)(F)C(F)(F)CCI | inactive | 
COc1ccc(S(=O)(=O)N2C(=O)[C@@](c3ccccc3OC)(N3C[C@H](O)C[C@H]3C(=O)N(C)C)c3cc(Cl)ccc32)c(OC)c1 |  | 81.9 µM (active)
CC1=C(/C=C/C(C)=C/C=C/C(C)=C/CO)C(C)(C)CCC1 |  | 52.2 µM (active)
Cc1c(C(=O)O)c(O)cc2c1C(=O)c1c(O)c([C@@H]3O[C@H](CO)[C@@H](O)[C@H](O)[C@H]3O)c(O)c(O)c1C2=O | inactive | 
Cc1ccc(C)c(C)c1 | inactive | 
Cc1cccc(Nc2cc(Cl)nc(SCC(=O)O)n2)c1C | inactive | 
CCCCCCC(=O)OCC | inactive | 
CCCCCCCCCCCCCCCCCC(=O)O | inactive | 
CCCCCCOCCO | inactive | 
C1CCC(SSC2CCCCC2)CC1 | inactive | 
CCCCCCCCCCC | inactive | 
Cc1ccccc1Cl | inactive | 
CCNc1cccc(C)c1 | inactive | 
NCC1(Cc2noc(=O)[nH]2)CCCCC1 | inactive | 
CC1(C)NC(=O)NC1=O | inactive | 
CCCCOC(=O)CCCCCCCCC(=O)OCCCC | inactive | 
O=C(O)CCCCC(=O)O | inactive | 
CCCCc1ccc2c(n1)[C@@H](c1ccc(OC)cc1C[C@H](C)C(=O)O)[C@H](C(=O)O)[C@H]2c1ccc2c(c1)OCO2 | inactive | 
CCCCCCCCCCCC(=O)OC | inactive | 
CN1CCCC1=O | inactive | 

From PubChem BioAssay (EPA / NIEHS)
